# According to PubChem BioAssay:
# Activity calls are given as the source filed them. Unless noted, no rule for the calls is given here.
# Experiments:
# [1] = compound effects on lung adenocarcinoma cell viability – A549, calcein-AM fluorescence, 48 h, basal, profiling panel (AID 1162); conditions: higher = more signal; also: test concentration not given here
# [2] = compound effects on differentiated 3T3-L1 adipocyte viability – cell-based, 3T3-L1 adipocytes, calcein-AM fluorescence, 48 h, basal, profiling panel (AID 1163); conditions: 3T3-L1 adipocytes viability, higher = more signal; also: test concentration not given here
# [3] = compound effects on hepatocellular carcinoma cell viability – HepG2, calcein-AM fluorescence, 48 h, basal, profiling panel (AID 1164); conditions: higher = more signal; also: test concentration not given here
# [4] = compound effects on multiple myeloma cell viability – MM1S, calcein-AM fluorescence, 48 h, basal, profiling panel (AID 1165); conditions: higher = more signal; also: test concentration not given here
# [5] = calcein-AM signal in unstimulated myeloma cells – cell-based, calcein-AM fluorescence, 48 h, PK04 Diversity Set, profiling panel (AID 1166); conditions: RPMI8226 myeloma viability, higher = more signal;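 also: cells grown under basal conditions without added stimulus; test concentration not given here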
# [6] = JC-1 mitochondrial signal, unstimulated HepG2 cells – cell-based, JC-1 fluorescence, 24 h, 100 nL compound, profiling panel (AID 1167); conditions: HepG2 mitochondrial potential, higher = more signal; also: test concentration not given here
# [7] = JC-1 mitochondrial signal, unstimulated adipocytes – cell-based, JC-1 fluorescence, 3T3-L1 adipocytes, 24 h, 100 nL compound, profiling panel (AID 1168); conditions: JC-1 mitochondrial fluorescence, higher = more signal, called active from +8 up or from −8 down; also: test concentration not given here
# [8] = JC-1 mitochondrial signal, unstimulated myeloma cells – cell-based, JC-1 fluorescence, RPMI8226, 24 h, 100 nL compound, profiling panel (AID 1169); conditions: JC-1 mitochondrial potential fluorescence, higher = more signal; also: test concentration not given here
# [9] = JC-1 mitochondrial signal, unstimulated MM1S myeloma – cell-based, JC-1 fluorescence, 24 h, 100 nL compound, profiling panel (AID 1170); conditions: MM1S mitochondrial potential, higher = more signal; also: test concentration not given here
# [10] = resazurin metabolic signal in A549 cells – cell-based, resazurin fluorescence, 24 h, PK04 Diversity Set, profiling panel (AID 1171); conditions: A549 viability, higher = more signal, called active from +8 up or from −8 down; also: test concentration not given here
# [11] = resazurin metabolic signal in HepG2 cells – cell-based, resazurin fluorescence, 24 h, PK04 Diversity Set, profiling panel (AID 1172); conditions: HepG2 viability, higher = more signal; also: test concentration not given here
# [12] = budding yeast growth changes without added modifier – OD600, strain BY4716, 24 h, basal condition, primary screen (AID 1173); conditions: S. cerevisiae BY4716 growth, OD600, 24 h; higher = more signal, called active from +8 up or from −8 down
# [13] = viability profiling in MM1S myeloma cells – cell-based, resazurin fluorescence, basal, 24 h, PK04 Diversity Set, profiling panel (AID 1174); conditions: higher = more signal, called active from +8 up or from −8 down; also: test concentration not given here
# [14] = biological target: Dihydroorotate dehydrogenase (quinone), mitochondrial (Plasmodium falciparum (isolate 3D7)) (UniProt Q08210); assay: inhibition of P. falciparum DHODH – biochemical, C-terminal His tag, absorbance 600 nm, primary screen (AID 1175); conditions: PfDHODH enzyme, DCIP absorbance 600 nm; higher = more signal, called active from +8 up or from −8 down;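 also: recombinant parasite enzyme with a five histidine tag at its C terminus; test concentration not given here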
# Chain of Dihydroorotate dehydrogenase (quinone), mitochondrial (Plasmodium falciparum (isolate 3D7)) (Q08210 whole entry, looked up): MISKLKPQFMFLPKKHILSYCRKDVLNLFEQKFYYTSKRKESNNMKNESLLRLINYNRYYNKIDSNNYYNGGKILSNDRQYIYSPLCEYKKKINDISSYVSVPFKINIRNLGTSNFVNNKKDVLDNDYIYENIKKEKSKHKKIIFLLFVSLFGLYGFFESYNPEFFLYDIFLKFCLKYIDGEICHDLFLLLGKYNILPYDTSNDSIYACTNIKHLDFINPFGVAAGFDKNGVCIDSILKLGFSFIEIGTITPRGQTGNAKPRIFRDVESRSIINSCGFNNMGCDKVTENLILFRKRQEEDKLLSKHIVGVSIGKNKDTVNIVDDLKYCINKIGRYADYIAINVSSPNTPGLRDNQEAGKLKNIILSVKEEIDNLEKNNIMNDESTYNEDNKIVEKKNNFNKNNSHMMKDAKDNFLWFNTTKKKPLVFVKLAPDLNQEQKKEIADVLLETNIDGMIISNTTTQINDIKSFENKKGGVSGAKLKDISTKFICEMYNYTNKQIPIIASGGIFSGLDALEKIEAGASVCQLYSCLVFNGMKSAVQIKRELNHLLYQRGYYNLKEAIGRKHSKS
# [15] = inhibition of PAO1 biofilm formation – strain PAO1, LB-PBS medium, absorbance 600 nm, primary screen (AID 1176); also: test concentration not given here; conditions: P. aeruginosa PAO1 growth/biofilm, A600, 12 h; higher = more signal
# [16] = growth modulation of vineyard yeast isolate – strain RM11-1a, OD600, basal, 24 h, primary screen (AID 1177);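 also: cultures grown under basal conditions with no added stressor; test concentration not given here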; conditions: S. cerevisiae RM11-1a growth, OD600, 24 h; higher = more signal, called active from +8 up or from −8 down
# [17] = growth of efflux-deficient E. coli DRC39 – strain DRC39, OD650, 24 h, E. coli filamentation inducers, primary screen (AID 1178);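 also: growth measured as culture turbidity by optical density at 650 nm; test concentration not given here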; conditions: E. coli DRC39 acrAB, higher = more signal, called active from +8 up or from −8 down
# [18] = growth of efflux-deficient E. coli DRC39 – strain DRC39, OD650, 48 h, E. coli filamentation inducers, primary screen (AID 1179);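 also: screen aims at cell division blockers that make cells filament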; conditions: E. coli DRC39 delta-acrAB growth, higher = more signal, called active from +8 up or from −8 down
# [19] = viability profiling in RPMI8226 myeloma cells – cell-based, resazurin fluorescence, basal, 24 h, PK04 Diversity Set, profiling panel (AID 1180); conditions: higher = more signal;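 also: RPMI8826 multiple myeloma cell line at 5000 cells per well; test concentration not given here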
# [20] = biological target: E3 ubiquitin-protein ligase XIAP (Homo sapiens) (UniProt P98170); assay: small molecules binding XIAP protein – biophysical, small-molecule microarray, fluorescence 635 nm, primary screen (AID 1181); conditions: higher = more signal;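 also: score merges 667 nm emission and signal to noise over triplicate slides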
# Chain of E3 ubiquitin-protein ligase XIAP (Homo sapiens) (P98170 whole entry, looked up): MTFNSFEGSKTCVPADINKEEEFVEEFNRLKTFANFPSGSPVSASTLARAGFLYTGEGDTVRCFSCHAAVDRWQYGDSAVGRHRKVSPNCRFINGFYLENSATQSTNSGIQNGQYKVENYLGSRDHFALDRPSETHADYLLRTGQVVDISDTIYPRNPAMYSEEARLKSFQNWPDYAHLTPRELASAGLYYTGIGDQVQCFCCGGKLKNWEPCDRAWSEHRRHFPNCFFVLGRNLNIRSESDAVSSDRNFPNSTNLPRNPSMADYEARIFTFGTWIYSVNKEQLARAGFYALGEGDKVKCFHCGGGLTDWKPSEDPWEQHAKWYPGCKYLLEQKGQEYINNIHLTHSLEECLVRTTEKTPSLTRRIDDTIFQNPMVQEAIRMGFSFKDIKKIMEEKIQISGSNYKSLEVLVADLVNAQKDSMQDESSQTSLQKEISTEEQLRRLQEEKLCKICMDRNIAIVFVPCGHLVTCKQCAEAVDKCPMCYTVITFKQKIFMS
Compound,z-score [1],z-score [2],z-score [3],z-score [4],z-score [5],z-score [6],z-score [7],z-score [8],z-score [9],z-score [10],z-score [11],z-score [12],z-score [13],composite z-score [14],z-score [15],z-score [16],z-score [17],z-score [18],z-score [19],composite z-score [20]
CCOC(=O)[C@H]1C[C@H]2O[C@@]23C[C@H]1C(=O)N1CCCC1[C@@H]3O[Si](C)(C)C(C)(C)C (stereo not given in full),-0.486,0.729,-0.154,-0.337,-0.5,-0.625,-0.166 (inactive),-0.366,0.193,-0.456 (inactive),-0.332,-4.67 (inactive),-0.88 (inactive),-0.17 (inactive),0.367 (inactive),-0.521 (inactive),-0.205 (inactive),-0.595 (inactive),0.0096,-0.083
COc1ccc(C#Cc2ccc3c(c2)[C@]2(C(=O)N3)[C@H](C(=O)NC[C@H](O)c3ccccc3)[C@H]3C(=O)O[C@H](c4ccccc4)[C@H](c4ccccc4)N3[C@@H]2c2ccc(OCCO)cc2)cc1,0.415,1.17,-0.425,-1.82,-1.07,-1.51,2.53 (inactive),-1.04,-0.733,-0.171 (inactive),-1.07,2.22 (inactive),-1.16 (inactive),-0.0157 (inactive),2.55 (inactive),2.97 (inactive),-0.34 (inactive),-0.151 (inactive),-1.47,-0.125
[N-]=[N+]=NCc1ccccc1C[C@@]1(C(=O)N2CCOCC2)N=C(c2ccc(OCCCO)cc2)O[C@@H]1c1ccccc1CN=[N+]=[N-],0.052,-0.19,1.29,-0.757,-2.91,0.883,0.612 (inactive),-0.997,-1.15,-1.46 (inactive),-0.638,0.418 (inactive),-2.22 (inactive),-0.346 (inactive),2.03 (inactive),1.19 (inactive),0.296 (inactive),1.06 (inactive),-1.46,-0.138
CC(C)NC(=O)[C@@]1(Cc2ccccc2I)c2ccccc2C(=O)N(Cc2ccccc2)[C@H]1c1ccc(CO)cc1,-0.547,-0.405,-0.513,0.525,-0.651,0.798,-1.19 (inactive),-0.638,-0.715,1.29 (inactive),0.255,-0.659 (inactive),-0.329 (inactive),0.799 (inactive),0.972 (inactive),-0.0378 (inactive),-0.24 (inactive),-0.324 (inactive),-0.211,-0.0023
CCCCC=C[C@@H](NC(=O)c1cccs1)c1ccccc1,-2.03,-0.906,-1.92,-1.66,-4.69,-0.503,0.482 (inactive),-0.817,-1.73,-1.49 (inactive),0.327,0.822 (inactive),-0.321 (inactive),0.0375 (inactive),0.191 (inactive),1 (inactive),0.659 (inactive),0.955 (inactive),-1.95,-0.0426
O=C(CS)NCCCCCCNC(=O)[C@@H]1C[C@@H]2C(=O)N3CCC[C@H]3C(=O)N2[C@@H]1c1ccc(O)cc1,-1.09,0.519,-0.507,0.16,0.412,-1.57,-0.124 (inactive),0.653,0.0659,-0.331 (inactive),-0.564,0.784 (inactive),0.357 (inactive),0.586 (inactive),-0.158 (inactive),1.24 (inactive),-0.0727 (inactive),-0.313 (inactive),-0.449,0.0153
Cc1cc(C)c(C(O)C2C=CC3C(=O)N(c4ccccc4)C(=O)C3N2Nc2ccc(C#N)cc2)c(C)c1 (stereo not given),0.0841,-1.06,1.33,-0.448,-0.127,-1.71,-1.51 (inactive),0.211,-0.308,0.0763 (inactive),-0.833,0.011 (inactive),0.0952 (inactive),0.623 (inactive),1.26 (inactive),0.384 (inactive),-0.232 (inactive),-0.185 (inactive),-0.451,-0.253
COC(=O)[C@@]1(Cc2ccccc2)[C@H]2c3cc(C(=O)N4CCCC4)n(C)c3C[C@H]2CN1C(=O)c1ccccc1,-1.14,0.167,-1.24,0.143,-0.284,0.533,-0.469 (inactive),-0.0143,-0.827,-0.526 (inactive),-0.533,0.211 (inactive),-1.48 (inactive),0.381 (inactive),0.976 (inactive),0.513 (inactive),-0.396 (inactive),-0.0676 (inactive),-0.705,0.391
CC1CC/C=C\[C@H]2OC34C=CCN(Cc5ccccc5)C(=O)[C@H]3N(CCCCCO)C(=O)[C@@H]4C2C(=O)O1 (stereo not given in full),0.482,0.449,-0.069,1.51,0.599,0.647,-0.478 (inactive),-0.514,1.12,0.374 (inactive),-0.0371,-0.308 (inactive),0.521 (inactive),-0.419 (inactive),-0.565 (inactive),0.0882 (inactive),0.443 (inactive),0.667 (inactive),0.461,-0.0062
